# Source: PubChem BioAssay (several laboratories)
# Tat transport = blocks Tat-dependent protein export in E. coli. E. coli MC4100 TorA-mCherry Tat export, fluorescence. inhibition, % at 10 µM. hit rate 0.036% among 340,000. AID 488895;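 active = mean replicate inhibition at least 50% and at least half of replicates individually reaching 50%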;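 also: exported cargo escapes ClpAP degradation while cytoplasmic cargo is degraded and loses fluorescence; 0% = median of neutral control wells and 100% = median of NaSCN control wells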
# phage Ecoli inh = E. coli growth loss with phage present; hit rate 0.26% among 360,000; inhibition, % at 11.9 µM; growth absorbance; in the data active = inhibition above about 11%
# E coli growth-1 = counter-screen for AddAB inhibitors: E. coli growth inhibition | E. coli V3065 growth, OD600 absorbance, 18 h | inhibition, % at 11.9 µM | hit rate 0.27% among 330,000;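 active = inhibition above the campaign's mean inhibition across all tested compounds plus 3 SD, cut at about 9.9% in these data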;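 also: uninfected addAB+ strain grown without phage in ampicillin broth; 0% = DMSO wells and 100% = ciprofloxacin 0.95 µg/ml wells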
# AddAB inh = less growth of phage-infected E. coli with AddAB; E. coli expressing H. pylori AddAB, absorbance growth; inhibition, % at 11.9 µM; hit rate 0.29% among 330,000; AID 435030; in the data active = inhibition above about 12%;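 also: 0% = vehicle wells of infected cells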
# E coli growth-2 = blocks Escherichia coli growth; OD600, 23 h; stronger effect = lower value; OD600 absorbance (concentration not given with the values); hit rate 0.21% among 330,000;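 active = OD600 absorbance below the run mean of sample wells minus 3.6 SD, in any replicate, cut at about 0.56 in these data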
# AddAB confirm = confirmation screen: growth loss of phage-infected E. coli expressing H. pylori AddAB; shares compounds with AddAB inh; E. coli V3065 expressing H. pylori AddAB, T4 phage, OD; T4 phage with gene 2 nonsense mutations; inhibition, % at 11.9 µM; hit rate 64% among 880; AID 488942;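 active = mean inhibition above a set limit taken from the earlier primary screen, cut at about 13% in these data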;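 also: higher means less bacterial growth since AddAB block lets phage replicate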
# RecBCD counter = reduces growth of phage-infected RecBCD+ E. coli, AddAB inhibitor counter-screen; shares compounds with AddAB inh; E. coli V66 + mutant T4 phage, OD growth; inhibition, % at 11.9 µM; hit rate 73% among 880; AID 488955;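 active = mean inhibition above the mean of solvent-only control wells plus 3 SD, cut at about 4% in these data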;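 also: optical density read after an 18 h incubation at 37 °C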
# bact viab count = counter-screen: bacterial growth inhibition | hit rate 35% among 880 | inhibition, % at 11.9 µM | bacterial viability, absorbance (AddAB counterscreen) | AID 488956 | shares compounds with AddAB inh; in the data active = inhibition above about 25%
# RecBCD conf = growth loss of phage-infected V66 E. coli, RecBCD confirmation screen; shares compounds with phage Ecoli inh; E. coli V66 + T4 2- phage, growth OD; inhibition, % at 11.9 µM; hit rate 45% among 890; AID 651982;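 active = mean inhibition over triplicates exceeding the hit threshold derived in the original primary screen, cut at about 11% in these data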
# Ecoli viability = bacterial viability inhibition counter-screen for RecBCD; shares compounds with phage Ecoli inh; inhibition, % at 11.9 µM; E. coli viability, absorbance (OD) growth; hit rate 29% among 890; AID 651983; in the data active = inhibition above about 20%;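 also: E. coli strain V66 grown with compound alone and no phage infection; 0% = bacteria with DMSO vehicle only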
# AddAB counter = growth loss of phage-infected AddAB E. coli, RecBCD counter-screen. E. coli expressing H. pylori AddAB + T4 phage, OD growth; gene 2 mutant T4, recBCD-deleted host. AID 651984. hit rate 45% among 890. inhibition, % at 11.9 µM. shares compounds with phage Ecoli inh;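 active = mean inhibition above the solvent-only control wells' mean plus 3 SD, cut at about 22% in these data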;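 also: higher means less bacterial growth from phage killing when AddAB is blocked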
# * marks the source's active call; other numbers are inactive results; x = no result given; ! = not confirmed by another sample. Only some compounds are listed: those with a hit (about 0.5% of all), similar ones and a draw of the others.
SMILES,Tat transport,phage Ecoli inh,E coli growth-1,AddAB inh,E coli growth-2,AddAB confirm,RecBCD counter,bact viab count,RecBCD conf,Ecoli viability,AddAB counter
CC(=O)NC(c1ccc(C(C)C)cc1)c1ccc2cccnc2c1O (stereo unspecified),2.9,23.3*,24.1*,19.7*,x,14.6*,17.4*,14.5,13.3*,16.4,19.9
Cc1cc(NS(=O)(=O)c2ccc(N)cc2)no1,x,16.4*,10.2*,12.5*,x,18.1*,9.4*,23.9,7.9,2.9,26.5*
COc1ccc(Nc2cc(C)c3c(O)cccc3n2)cc1,-18.6,7.1,0.8,3.0,0.545,x,x,x,x,x,x
O=c1[nH]cc(F)c(=O)[nH]1,11.3,53.1*,44.1*,47.8*,x,45.1*,37.8*,40.9*,62.8*,53.3*,69.7*
O=C(O)c1cccc(NC(=S)NC(NC(=O)c2ccco2)C(Cl)(Cl)Cl)c1 (stereo unspecified),-1.0,-1.3,-0.7,0.9,0.686,x,x,x,x,x,x
COc1cccc(C=NNC(=O)C(=O)NN=Cc2cccc(OC)c2O)c1O,x,x,x,x,0.712,x,x,x,x,x,x
Cc1cc(C)c(NC(=O)c2cn3c4c(c(N5CCN(C)CC5)c(F)cc4c2=O)OCC3C)c(C)c1 (stereo unspecified),36.1,96.7*,97.0*,96.6*,0.049*,101.3*,100.1*,100.7*,99.0*,100.4*,101.1*
O=[N+]([O-])c1cc(Cl)c2cccnc2c1O,-8.7,52.2*,61.7*,68.0*,0.067*,62.6*,70.0*,62.7*,78.4*,79.3*,63.1*
CC(=O)c1cccc(NC(=O)CON=C2CCCc3nonc32)c1,x,x,x,x,0.714,x,x,x,x,x,x
CN1CCc2c(sc(NC(=O)c3ccc([N+](=O)[O-])o3)c2C(N)=O)C1,56.4*,79.7*,98.6*,98.5*,x,102.0*,82.2*,102.2*,69.4*,89.0*,102.8*
O=C(C1CC=CC2CCN(C3CCCCC3)C(=O)C21)N1CCN(c2ccccc2)CC1 (stereo unspecified),x,x,x,x,0.706,x,x,x,x,x,x
O=C(CSc1nnc(-c2ccccc2O)n1Cc1ccccc1)NNC(=O)c1ccccc1O,17.9,12.7*,14.2*,25.0*,0.605,5.2,5.9*,4.9,3.8,5.1,7.7
c1cnc2c(c1)ccc1cccnc12,-1.4,12.0*,12.2*!,12.3*!,0.328*,13.4*,19.7*,7.1,9.5,10.3,6.5
COc1cc(C=NN2CCN(Cc3ccc(Cl)cc3)CC2)ccc1OC(C)=O,x,x,x,x,0.7,x,x,x,x,x,x
CCCCNC1=CC(=O)C(NCCCC)=CC1=O,8.6,3.9,x,x,0.692,x,x,x,x,x,x
O=C(Nc1nc2ccccc2s1)c1ccc([N+](=O)[O-])o1,-11.5,2.8,6.5,5.2,0.661,x,x,x,x,x,x
COC(=O)c1c(NC(=O)c2ccc([N+](=O)[O-])o2)sc2c1CCN(C(C)C)C2,26.0,30.7*,100.1*,101.4*,x,98.4*,98.4*,99.2*,100.2*,101.5*,102.3*
O=[N+]([O-])c1ccc(N/N=C/c2cccc(O)c2O)c(S(=O)(=O)N2CCOCC2)c1,-6.7,1.2,-0.4,2.3,x,x,x,x,x,x,x
CN1CCN(C(c2ccc(C(F)(F)F)cc2)c2cc(Cl)c3cccnc3c2O)CC1 (stereo unspecified),x,24.0*,22.6*,17.5*,x,13.6*,14.3*,10.5,5.6,6.4,8.8
CC(CC(=O)Nc1ccc(Cl)cc1)=NNC(=O)C(=O)NCCO,x,x,x,x,0.677,x,x,x,x,x,x
